Experimental findings from PubChem BioAssay (NCI) are described below.

Test in all cases: NCI-60 one-dose screen, 48 h (100 = growth as untreated, 0 = no growth, -100 = all killed)
What all share (conditions): 10 µM unless noted

The test system of test [1] is NCI-H23 lung.
Test [2] concerns NCI-H226 lung.
The subject of test [3] is NCI-H322M lung.
Test [4] has as its system HOP-62 NSCLC.
Test [5] relates to NCI-H460 lung.
Test [6] deals with HOP-92 NSCLC.
The test system of test [7] is NCI-H522 lung.
Test [8] has as its system A549/ATCC NSCLC.
The test system of test [9] is 786-0 renal.
For test [10], the system named is COLO 205 colon.

About 83,000 compounds went through this panel and 20% of them were active in at least one assay; those are over-represented in the sample as a whole.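 In brief: 96-well plates, 48 h treatment, single concentration, percent growth endpoint.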 Unmarked numbers belong to inactive results. Calls of active or inactive are those of the source. Rule for the calls: active = growth percent below 10; inactive = the rest.

Consider `NC(=O)CSc1oc(-c2ccccc2)nc1S(=O)(=O)c1ccc(Br)cc1`, for which the growth is 79.8% in test [1]; 54.7% in test [2]; 89.8% in test [3]; 73.9% in test [4]; 71.6% in test [5]; 5.26% (active) in [6]. In addition, the growth was 70.1% in [7], 74.5% in [8], 25.9% in test [9] and 107% in test [10].

Consider `C#CCOc1cccc(Nc2ncnc3ccc(NC(=O)C=C)cc23)c1`, for which the growth in test [1] was 65.4%; in [2], 61.8%; in test [3] it was 2% (active); in test [4], 58.4%; in test [5], 81.2%; in [6], 14.7%. The growth in [7] was 15.9%; in [8], 34.2%; in test [9], 35.2%; in [10], 68.4%.

For the molecule `COc1ccc(C(=O)C/C(=C\c2ccc(Cl)cc2)C(=O)NCc2ccccc2)cc1`, the growth is 90.6% in test [1]; 73.4% in test [2]; 84.5% in test [3]; 82.6% in test [4]; 74.4% in test [5]; 86.2% in test [6]. The growth in test [7] was 60.7%; in test [8], 84.7%; in test [9], 99.2%; in test [10], 108%.

For `CN(C)c1ccc(-c2c(C#N)c(N)nn2C(=O)c2ccc(NC(=O)c3ccccn3)cc2)cc1`, the growth was 96.5% in test [1]; 98.2% in [2]; 96.7% in test [3]; 94.3% in test [4]; 94.2% in [5]; 94.9% in [6]. Further, the growth was 91.4% in [7], 96.1% in [8], 96% in [9] and 104% in test [10].

Regarding `Nc1[nH]n2cc(-c3ccccc3)nc2c1N=Nc1ccc(S(N)(=O)=O)cc1`, the growth was 45.7% in test [1]; 52.7% in test [2]; 36.6% in [3]; 42.5% in [4]; 20.1% in [5]; 25.7% in test [6]. In addition, the growth is 30.5% in [7], 32.8% in [8], 28.4% in test [9] and 45.1% in test [10].

Consider `CCCCCC(/C=N\NC(=S)N/N=C/C(=C/c1ccccc1)CCCCC)=C\c1ccccc1`, for which the growth is 70.6% in test [1]; 89.8% in test [2]; 61.3% in test [3]; 72.7% in test [4]; 57.8% in test [5]; 15.8% in test [6]. Moreover, the growth in test [7] is 40.4%; in test [8], 74.8%; in test [9], 79.9%; in test [10] it was 97.2%.

On to `Cc1ccc2c(n1)C(=O)C(Br)=C(CC(C)C)C2=O`, for which the growth was 98.6% in [1]; 97.2% in test [2]; 96.5% in test [3]; 97.1% in test [4]; 105% in [5]; 80.4% in test [6]. In addition, the growth is 67.7% in test [7], 90.8% in test [8], 96.3% in test [9] and 78.5% in test [10].

`COCCOc1cc2ncnc(N3CCN(c4ncc(S(=O)(=O)N5CCCCC5)cn4)CC3)c2cc1OCCOC`: the growth was 91.5% in test [1]; 97.2% in test [2]; 96.5% in test [3]; 118% in [4]; 103% in test [5]; 89.5% in test [6]. In addition, the growth in test [7] was 84.4%; in [8] it was 102%; in [9] it was 108%; in test [10], 121%.

Take `O=C1/C(=C\c2ccc3nccnc3c2)SC(=S)N1CCc1ccc(O)cc1`: the growth in test [1] is 98.2%; in test [2], 96%; in test [3], 103%; in test [4], 108%; in [5], 102%; in [6], -3.77% (active). Besides, the growth in test [7] is 65.9%; in test [8], 101%; in test [9] it was 60.6%; in [10], 119%.

For `Clc1ccc2c(c1)C(c1c[nH]c3ccccc13)(c1c[nH]c3ccccc13)CCO2`, the growth in test [1] was 93.5%; in test [2] it was 79.7%; in test [3] it was 90.8%; in [4] it was 46.4%; in [5], 85.3%; in [6], 43.1%. Further, the growth in test [7] is -62.7% (active); in [8], 24.6%; in test [9] it was 80.8%; in test [10], 51.4%.

As for `CC1CCN(CCOc2ccc(CNc3ccc4nc(CCC5CCCCC5)[nH]c4c3)cc2)CC1`, the growth in test [1] was 71.7%; in test [2] it was 30.9%; in test [3], 58.5%; in [4] it was 61.5%; in test [5], 27.1%; in test [6] it was 16%. Also, the growth in [7] is 44.8%; in test [8] it was 55.3%; in test [9], -55.6% (active); in [10], -84.7% (active).

On to `C#CCOC(=O)/C=C/c1cn(-c2ccccc2)nc1-c1ccc(OC)cc1`, for which the growth is 89.1% in [1]; 81.6% in [2]; 99.4% in [3]; 93% in test [4]; 95.1% in test [5]; 60.8% in [6]. Moreover, the growth in test [7] was 50%; in test [8] it was 77.5%; in test [9] it was 98.9%; in [10] it was 121%.

For `COc1ccc(C2=C(Br)C(=O)c3nc(C)ccc3C2=O)cc1`, the growth in test [1] is 88.1%; in test [2], 83%; in test [3] it was 88.4%; in test [4] it was 86.8%; in test [5], 95.7%; in [6], 78%. The growth in test [7] is 24%; in [8], 98%; in test [9] it was 103%; in test [10] it was 0.376% (active).
